# Reference: PubChem BioAssay (NCATS)
# Results filed as inconclusive are left out. Calls of active or inactive are those of the source. The call rests on the fitted dose curve.
# Experiment: Natriuretic polypeptide receptor (hNpr1) antagonism - Pilot counterscreen GloSensor control cell line (AID 1347045)
# Conditions: HEK293 cGMP GloSensor cells, SNP-stimulated luminescence, 20 min; series mostly up to 38.3 µM; activity change, negative = inhibition: at the top concentration
# Experimental: F. Fan, B. F. Binkowski, B. L. Butler, P. F. Stecha, M. K. Lewis, K. V. Wood, Novel genetically encoded biosensors using firefly luciferase. ACS Chem Biol 3, 346-351 (2008).
# PROTOCOL TABLE (as described by Inglese J, Shamu CE and Guy RK. 2007)
# SEQUENCE No. (e.g., 1, 2, 3, etc.); […] (e.g., Cells, Incubation, Reagent, etc.); VALUE and DESCRIPTION.
# 1. Cells. Seed 1500 HEK293 cGMP-sensor cells per well in 4uL into Greiner 1536-well white/solid bottom high base, TC plates.
# 2. Incubation. Incubate plated cells at 37C in 5% CO2, 95% RH overnight.
# 3. Reagent. Add 1uL per well GloSensor reagent from Promega (2% final concentration) or CO2 independent media vehicle control to respective columns of Greiner 1536-well plates.
# 4. Incubation. Incubate plated cells at room temperature for 2 h, protect from light.
# 5. Compounds. Library compounds and DMSO vehicle control added at 23nL per well, transferred by Pin Tool.
# 6. Incubation. Incubate plated cells for 30 min. at room temperature, protect from light.
# 7. Detector. GloSensor baseline pre-read luminescence measured using CCD-based camera (Viewlux).
# 8. Compound. Add 1uL of sodium nitroprusside (SNP) to 50 uM final concentration to stimulate soluble guanylyl cyclase (GC) or CO2 independent media as vehicle control.
# 9. Incubation. Incubate treated cells at room temperature for 20 min., protect from light.
# 10. Detector. GloSensor post-SNP luminescence measured using CCD-based camera (Viewlux).
# NOTES (numbers refer to Sequence numbers above; values are from representative experiments)
# 1. HEK293 cells expressing GIP/pGS-40F were grown to 85-95% confluence (48-72 h) in T175 culture flasks (CO2 independent media supplemented with 10% FBS, 1% Pen/Strep antibiotics, and 1 ug/mL puromycin). Trypsinize and harvest cells from T175 culture flasks and filter through 40 um cell strainer. Cells counted with Invitrogen Countess (30,000,000 - 50,000,000 cells/flask).
# 2. Cells incubated for 24 h. at 37C in 95% RH incubator with metal lid having gas-exchange holes.
# 3. Prepare GloSensor Reagent (Promega): Reconstitute GloSensor luciferase substrate by adding 8.2mL Hepes buffer to 250mg substrate, mix well, protect from light and stored at -80C. Prepare a fresh 12% GloSensor solution in CO2 independent supplemented plating media (see above). Mix well and store at ambient temperature, protected from light. 1uL 12% GloSensor Luciferase Reagent added (2% final concentration) to respective columns of 9 x 1536-well Greiner plate with BioRaptr, 1uL CO2 independent plating media added to respective columns as vehicle control with BioRaptr.
# 4. Cells incubated for 2 h. at ambient temperature, protected from light with metal lid having gas-exchange holes.
# 5. 23nL of LOPAC128 library compounds (7 plates) or DMSO vehicle control transferred to 9 Greiner white/solid bottom high base, TC plates in 7 interplate 1:5 titrations (see Yasgar, A. et al. 2008) with Pintool. Two of the 9 plates are DMSO-only in compound field at beginning and end of compound library-treated plates.
# 6. Cells incubated for 30-50 min. at ambient temperature protected from light with metal lid having gas-exchange holes.
# 7. Read GloSensor + Antagonist/Compound baseline Luminescence on the ViewLux [Exposure, 30 s; Gain, High; Speed, Slow; Binning, 2X]
# 8. SNP solution prepared at 500 mM (in H2O) stock concentration. From this a working dilution was prepared at 300 uM in CO2 Independent media. 1uL of 300 uM SNP (50 uM final concentration) or CO2 Independent media vehicle control dispensed into respective columns of 9 x Greiner 1536-well white/solid bottom, tissue culture plates with BioRaptr.
# 9. Cells incubated for 20 min. at ambient temperature, protected from light with metal lid having gas-exchange holes.
# 10. Read final luminescence on the ViewLux. [Exposure, 30 s; Gain, High; Speed, Slow; Binning, 2X.]
# […]
# On the % scale 0 is the no-effect control and ±100 the full control effect; potency means the concentration at half of the fitted maximal effect.
SMILES,"activity change, negative = inhibition",Potency
CCCCOc1cc(CC2CNC(=O)N2)ccc1OC (stereo not given),1.62% (inactive),–
CC(=O)N[C@@H](Cc1c[nH]c2ccccc12)C(=O)OCc1cc(C(F)(F)F)cc(C(F)(F)F)c1,2.41% (inactive),–
CNCCNS(=O)(=O)c1cccc2cnccc12,-6.71% (inactive),–
NC(=O)c1ccccc1,0.833% (inactive),–
O=C(O)C1CCCNC1 (stereo not given),-0.394% (inactive),–
Cn1cc(C(=O)OCC2CCN(CCNS(C)(=O)=O)CC2)c2ccccc21,5.55% (inactive),–
C[C@]12C=CC(=O)C=C1CC[C@@H]1C2=CC[C@]2(C)[C@@H](C(=O)CN3CCN(c4cc(N5CCCC5)nc(N5CCCC5)n4)CC3)CC[C@@H]12,-6.42% (inactive),–
Cc1nc(N=Nc2ccc(C(=O)O)cc2)c(COP(=O)(O)O)c(C=O)c1O,10.3% (inactive),–
CN(C)CCCc1cc(C(=O)Nc2ccc(-c3ccncc3)cc2)ccc1O,0.542% (inactive),–
CC(N)=O,12.5% (inactive),–
CN1CC(O)C(O)C(O)C1CO (stereo not given),5.05% (inactive),–
NC(Cc1cccc(-c2ccccc2CP(=O)(O)O)c1)C(=O)O (stereo not given),3.58% (inactive),–
Nc1ccc(-c2ccc3ccccc3n2)cc1,–,14.7 µM (active)
NCC(O)C1CCCCCCC1 (stereo not given),2.69% (inactive),–
CN1CCCC1CCOC(C)(c1ccccc1)c1ccc(Cl)cc1 (stereo not given),2.36% (inactive),–
CC(/C=C/c1cccc(Oc2ccc(F)cc2)c1)N(O)C(N)=O (stereo not given),-6.47% (inactive),–
O=[N+]([O-])c1cccc2c(Br)[nH]nc12,-0.902% (inactive),–
COC(=O)C(N)Cc1ccc(Cl)cc1 (stereo not given),1.7% (inactive),–
Nc1nc2[nH]c(=O)cnc2c(=O)[nH]1,-9.85% (inactive),–
C=C1C[C@@]23CC[C@H]4[C@@](C)(CCC[C@@]4(C)C(=O)OC4OC(CO)C(O)C(O)C4O)[C@@H]2CC[C@]1(OC1OC(CO)C(O)C(O)C1OC1OC(CO)C(O)C(O)C1O)C3 (stereo not given in full),2.95% (inactive),–

SMILES,"activity change, negative = inhibition",Potency
N[C@@H](Cc1ccc(O)c(I)c1)C(=O)O,14.3% (inactive),–
O=C(O)[C@H]1NCCC[C@H]1C(=O)O,6.04% (inactive),–
CC1=C(/C=C/C(C)=C/C=C/C(C)=C\C(=O)O)C(C)(C)CCC1,0.801% (inactive),–
CCSC(=N)N,-0.817% (inactive),–
O=C(c1ccc2c(c1)OCCO2)N1CCCCC1,-0.488% (inactive),–
N[C@H](C(=O)O)[C@H](O)C(=O)O,1.95% (inactive),–
NC1C=CC=C(C(=O)O)C1 (stereo not given),3.67% (inactive),–
CC(C)(C)NCC(O)COc1cccc2[nH]c(=O)[nH]c12 (stereo not given),-0.555% (inactive),–
C=C1C(=O)O[C@@H]2[C@H]3O[C@]3(C)CCC=C(C)CC[C@@H]12,–,18.5 µM (active)
N=C(N)SCCN,6.54% (inactive),–
CC(C)(C)c1cc(/C=C(\C#N)C(N)=S)cc(C(C)(C)C)c1O,–,1.17 µM (active)
O=C(O)c1ccccc1Nc1ccccc1,-24.8% (inactive),–
CCC1(O)CC2CN(CCc3c([nH]c4ccccc34)[C@@](C(=O)OC)(c3cc4c(cc3OC)N(C)C3[C@]45CCN4CC=C[C@@](CC)([C@@H](OC(C)=O)[C@]3(O)C(=O)OC)[C@H]45)C2)C1 (stereo not given in full),-1.06% (inactive),–
Cc1cccc(C)c1OCC(N)C(C)C (stereo not given),5.32% (inactive),–
NC(N)=[N+]1CCc2ccccc2C1,0.228% (inactive),–
c1ccc2c(c1)CCC[C@H]2Nc1nc2ccccc2[nH]1,-1.62% (inactive),–
O=C(O)c1cc(=O)cc(C(=O)O)[nH]1,15.1% (inactive),–
C=CC1(C)CC(=O)C2(O)C(C)(O1)C(OC(C)=O)C(O)C1C(C)(C)CCC(O)C12C (stereo not given),25.9% (inactive),–
O=c1onc2cnc3ccccc3n12,–,0.261 µM (active)
COc1ccccc1N1CCN(CCCCNC(=O)c2ccc3ccccc3c2)CC1,-0.0042% (inactive),–
